From PubChem BioAssay (EPA / NIEHS) come the findings set out here.

SMILES strings stand for the structures. A structure can be active in one record and inactive in another. Active and inactive are the calls of the source. How the source made its calls: active means hit-call score of the fitted dose curve at least 0.9, where 1 is the maximum; inactive means score below 0.9.

The nature of assay [1]: ATG_M_61_CIS: Attagene CIS-FACTORIAL HepG2 Assay for M61 Transcription Factor (Internal Marker) (AID 2282937). The note with it: HepG2 Attagene CIS-FACTORIAL M61 internal marker reporter; actives raise or lower the signal. A digest of the protocol: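 Fluorescence from labelled cDNA fragments, separated by capillary electrophoresis, quantifies reporter induction. HepG2 cells bearing transiently transfected cis-promoter MRTUs were incubated with test chemical for 24 h; DMSO defined baseline for gain/loss fitting.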

Assay [2] can be described thus: ATG_M_19_CIS: Attagene CIS-FACTORIAL HepG2 Assay for M19 Transcription Factor (Internal Marker) (AID 2282939). The settings on record: HepG2 Attagene CIS-FACTORIAL M19 internal marker reporter; actives raise or lower the signal. A digest of the protocol:
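Readout: fluorescent reporter-transcript fragments by capillary electrophoresis after RT-PCR. Human HepG2 liver cells carried transfected MRTU constructs reporting endogenous transcription-factor activity; exposure 24 h. Gain or loss of signal fitted relative to DMSO.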

A short description of assay [3]: ATG_ERE_CIS: Attagene CIS-FACTORIAL HepG2 Assay for Estrogen Response Element (ERE) (AID 2282940). The settings on record: HepG2 ERE cis-reporter, Attagene RNA transcript; actives raise or lower the signal. Summed up:
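Readout: reporter mRNA induction by RT-PCR, FAM-labelled primer extension, HpaI digestion and capillary electrophoresis, 24 h after dosing transfected HepG2 cells. Endogenous transcription factors act on cis-element-regulated reporters. Gain or loss fitted against DMSO.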

A short description of assay [4]: ATG_Ets_CIS: Attagene CIS-FACTORIAL HepG2 Assay for human Erythroblast Transformation Specific (ETS) (AID 2282941). The settings on record: HepG2 ETS cis-reporter transcription, actives raise or lower the signal. A digest of the protocol: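 Cis-regulated reporter mRNA induction in HepG2 (transient transfection), 24 h exposure, RT-PCR plus capillary electrophoresis detection; DMSO serves as negative control and baseline.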

In assay [5] the target is Hepatocyte nuclear factor 3-beta (Homo sapiens) (UniProt Q9Y261). The assay is described as follows: ATG_FoxA2_CIS: Attagene CIS-FACTORIAL HepG2 Assay for human Forkhead box A2 (FOXA2) (AID 2282942). The note with it: HepG2 cis-reporter transcription factor activity, 24 h; actives raise or lower the signal. Summed up:
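In transiently transfected human HepG2 cells, promoter-driven reporter mRNA levels after 24 h chemical exposure are determined via RT-PCR with capillary electrophoresis. DMSO serves as baseline for bidirectional fitting.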

A short description of assay [6]: ATG_FoxO_CIS: Attagene CIS-FACTORIAL HepG2 Assay for human Forkhead box O (FoxO) (AID 2282943). The note with it: HepG2 Attagene cis-reporter, FoxO element, mRNA; actives raise or lower the signal. A digest of the protocol:
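24 h chemical exposure, HepG2 with transient cis-MRTU transfection. RNA extraction, oligo(dT) RT, reporter-specific PCR, primer-extension labelling, HpaI digestion, CE fragment analysis; bidirectional fit, DMSO baseline.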

Assay [7] can be described thus: ATG_GATA_CIS: Attagene CIS-FACTORIAL HepG2 Assay for human GATA Binding Protein (AID 2282944). The settings on record: HepG2 GATA cis-element reporter, Attagene multiplex mRNA; actives raise or lower the signal. Summed up:
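Read-out: fluorescent reporter mRNA fragments resolved by capillary electrophoresis after RT-PCR. Human liver HepG2 cells carried transiently transfected cis-regulated reporter constructs; chemicals incubated 24 h; gain or loss of signal fitted relative to DMSO.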

The nature of assay [8]: ATG_EGR_CIS: Attagene CIS-FACTORIAL HepG2 Assay for human Early Growth Response 1 (EGR1) (AID 2282938). The note with it: HepG2 Attagene CIS-FACTORIAL EGR reporter mRNA; actives raise or lower the signal. A digest of the protocol:
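Cell-based multiplex transcription assay: HepG2 carrying transfected cis-element reporter units, 24 h chemical treatment. Fluorescence from capillary electrophoresis of RT-PCR products gives mRNA levels; fitting is bidirectional relative to DMSO.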

Assay [9] is described as follows: ATG_E_Box_CIS: Attagene CIS-FACTORIAL HepG2 Assay for human Enhancer Box (E-box) (AID 2282936). The settings on record: HepG2 E-box cis-reporter transcription, actives raise or lower the signal. A digest of the protocol: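 Measured 24 h post-dosing in HepG2 cells transfected with multiple cis-regulated reporter units, signal being reporter mRNA induction detected by fluorescent RT-PCR with capillary electrophoresis; gain or loss fitted against DMSO.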

Hepatocyte nuclear factor 3-beta (Homo sapiens), sequence (Q9Y261 whole entry, looked up): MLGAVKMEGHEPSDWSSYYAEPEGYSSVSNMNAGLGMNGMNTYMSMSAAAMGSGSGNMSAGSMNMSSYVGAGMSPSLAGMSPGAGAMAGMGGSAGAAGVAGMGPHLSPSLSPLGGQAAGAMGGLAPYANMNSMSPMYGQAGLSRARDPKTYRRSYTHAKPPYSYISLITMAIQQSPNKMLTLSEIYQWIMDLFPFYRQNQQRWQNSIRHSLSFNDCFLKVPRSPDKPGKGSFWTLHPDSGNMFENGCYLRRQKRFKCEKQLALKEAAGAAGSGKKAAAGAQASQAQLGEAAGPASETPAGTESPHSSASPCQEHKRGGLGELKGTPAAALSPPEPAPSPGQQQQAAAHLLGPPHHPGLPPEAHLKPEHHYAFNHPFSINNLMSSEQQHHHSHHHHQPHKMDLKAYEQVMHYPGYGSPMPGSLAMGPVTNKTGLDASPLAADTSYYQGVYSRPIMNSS

The AC50 is the midpoint of the concentration-response curve, whichever way the signal moves. Consider `Oc1ccc(Nc2ccccc2)cc1`, for which the result in assay [1], in [2], in assay [4], in [5], in [6] and in assay [7] was inactive. Moreover, the concentration at half-maximal activity (AC50) in assay [3] is 8.42 µM (active).

For the compound `O[Si](c1ccccc1)(c1ccccc1)c1ccccc1`, the compound was classed as inactive in assay [1], in [2], in [4], in assay [5] and in [7]. The concentration at half-maximal activity (AC50) in [3] is 12.8 µM (active).

Regarding `C#C[C@]1(O)CC[C@H]2[C@@H]3CCc4cc(OC)ccc4[C@H]3CC[C@@]21C`, the result in [1], in [8], in assay [2], in [4], in [5] and in [6] was inactive. Further, the compound was called inactive in assay [7]. In assay [3], the AC50 was 0.00935 µM (active).

Consider `OCC(F)(F)C(F)(F)C(F)(F)F`, for which the outcome in assay [9], in assay [1], in assay [2], in [3], in [4] and in [5] was inactive. In addition, the compound was classed as inactive in assay [6] and in [7].

Take `CCCCOc1ccc(N)cc1`: the outcome in assay [9], in assay [1], in assay [2], in [3], in [4] and in assay [5] was inactive. Also, the compound was called inactive in assay [6] and in assay [7].

Consider `CCCCNc1ccccc1`, for which the call in assay [1], in assay [2], in [3], in assay [4], in assay [5] and in assay [6] was inactive. The result in [7] was inactive.

As to `O=C(Cl)C(F)(F)C(F)(F)C(F)(F)C(F)(F)C(F)(F)C(F)(F)C(F)(F)C(F)(F)F`, the result in [9], in assay [1], in assay [8], in assay [2], in [3] and in assay [4] was inactive. Further, the outcome in [5] and in assay [7] was inactive.

For `O=C(O)C(F)(F)C(F)(F)C(F)(F)F`, the compound was classed as inactive in assay [1], in assay [8], in assay [2], in assay [3], in assay [4] and in assay [5]. Also, the outcome in assay [6] and in assay [7] was inactive. Further, the AC50 in assay [3] was 150 µM (active).

Take `C=C(C)C(=O)OCCC(F)(F)C(F)(F)C(F)(F)C(F)(F)C(F)(C(F)(F)F)C(F)(F)F`: the outcome in assay [9], in assay [1], in assay [8], in assay [2], in assay [4] and in assay [6] was inactive. In [7], the call was inactive. Further, the AC50 in assay [3] was 13.8 µM (active).

`NC(=O)C(F)(F)C(F)(F)C(F)(F)C(F)(F)F`: the outcome in assay [9], in assay [1], in assay [2], in assay [3], in [4] and in assay [5] was inactive. The outcome in assay [6] and in [7] was inactive.

Regarding `[Co]`, the call in assay [1], in assay [2], in assay [3], in assay [4], in [5] and in [7] was inactive.

Take `C=C(C)C(=O)OCC(F)(F)C(F)(F)C(F)(F)C(F)(F)C(F)(F)C(F)(F)C(F)(F)F`: the compound was called inactive in [1], in [8], in [2], in assay [4] and in assay [7]. For the same compound, the AC50 in [3] is 16.2 µM (active).

On to `O=C(O)C(F)(F)C(F)(F)C(F)(F)C(F)(F)C(F)(F)C(F)(F)C(F)(F)C(F)(F)C(F)(F)C(F)(F)C(F)(F)C(F)(F)C(F)(F)F`, for which the outcome in [9], in assay [1], in assay [8], in [2], in assay [3] and in assay [4] was inactive. Further, the compound was classed as inactive in assay [5] and in assay [7].

Regarding `O=C(OCCOCCOCCOC(=O)c1ccccc1)c1ccccc1`, the result in assay [9], in assay [1], in [8], in [2], in assay [4] and in assay [7] was inactive. For the same compound, the AC50 in assay [3] was 0.62 µM (active).

In the case of `CC(C)(C)C(=O)CC(=O)C(F)(F)C(F)(F)C(F)(F)F`, the outcome in [9], in assay [1], in assay [8], in [2], in [3] and in [4] was inactive. For the same compound, in assay [7], the outcome was inactive.

Consider `O=S(=O)(O)c1ccc2ccccc2c1`, for which the outcome in assay [1], in assay [8], in [2], in [3], in assay [4] and in [7] was inactive.

Turning to `FC(F)(F)C(F)(F)C(F)(F)C(F)(F)C(F)(F)C(F)(F)C(F)(F)C(F)(F)CCS`, the result in [9], in assay [1], in assay [2], in [3], in assay [4] and in [5] was inactive. In addition, the compound was called inactive in assay [7].

`N=C(N)C(F)(F)C(F)(F)C(F)(F)C(F)(F)C(F)(F)C(F)(F)C(F)(F)F`: the half-maximal activity concentration (AC50) is 68.5 µM (active) in [9], 38.6 µM (active) in assay [3] and 243 µM (active) in [7]. The call in assay [1], in [2], in [4] and in assay [5] was inactive.

`CCCCCCCCC(F)(F)C(F)(F)C(F)(F)C(F)(F)C(F)(F)C(F)(F)F`: the result in [9], in assay [1], in assay [2], in assay [3], in [4] and in assay [6] was inactive. In assay [7], the outcome was inactive.

`CC/C=C\CCOC(=O)c1ccccc1`: the outcome in [1], in [8], in assay [2], in [3], in [4] and in assay [6] was inactive. Also, in assay [7], the result was inactive.

As to `CCC(=O)OCCc1ccccc1`, the outcome in assay [9], in assay [1], in assay [8], in assay [2], in assay [3] and in [4] was inactive. Moreover, the compound was called inactive in assay [6] and in [7].

In the case of `FC(F)(F)C(F)(F)C(F)(F)C(F)(F)C(F)(F)C(F)(F)CCS`, the result in assay [9], in [1], in assay [2], in [4], in [6] and in assay [7] was inactive. The AC50 in [3] was 26.4 µM (active).

For `FC(F)(F)C(F)(F)C(F)(F)C(F)(F)C(F)(F)C(F)(F)CC1CO1` (stereo not drawn), the outcome in [1], in assay [8], in assay [2], in assay [3], in assay [4] and in [5] was inactive. For the same compound, the compound was called inactive in assay [7].

In the case of `C=CC(F)(F)C(F)(F)C(F)(F)C(F)(F)C(F)(F)C(F)(F)C(F)(F)C(F)(F)C=C`, the result in assay [1], in assay [8], in assay [2], in assay [4], in assay [5] and in [6] was inactive. The outcome in assay [7] was inactive. The half-maximal activity concentration (AC50) in assay [3] is 4.46 µM (active).

Turning to `Nc1ccc([N+](=O)[O-])cc1O`, the outcome in assay [9], in assay [1], in assay [8], in assay [2], in assay [3] and in assay [4] was inactive. Also, the call in assay [6] and in assay [7] was inactive.

Turning to `FC(F)(Br)C(F)(F)C(F)(F)C(F)(F)C(F)(F)C(F)(F)Br`, the compound was called inactive in assay [1], in assay [8], in assay [2], in assay [4], in assay [6] and in assay [7]. In addition, in [3], the AC50 was 8.15 µM (active).

`OCC(F)(F)C(F)(F)C(F)(F)C(F)F`: the result in assay [1], in [8], in [2], in assay [3], in assay [4] and in assay [6] was inactive. In addition, in assay [7], the compound was classed as inactive.

With `O=S(=O)(OCC(F)F)C(F)(F)F`, the result in assay [9], in assay [1], in [8], in assay [2], in assay [3] and in assay [4] was inactive. The call in assay [5] and in assay [7] was inactive.

Take `FC(F)(F)C(F)(F)C(F)(F)CI`: the outcome in [9], in assay [1], in assay [8], in assay [2], in [3] and in assay [4] was inactive. Besides, the call in [5] and in [7] was inactive.
